This is an account of results in paper PMC7862700, “An all-to-all approach to the identification of sequence-specific readers for epigenetic DNA modifications on cytosine”.

Holding throughout (experiment): DAPPL (digital affinity profiling via proximity ligation, sequencing); 10 mM Tris-HCl pH 7.5, 50 mM NaCl, 1 mM DTT, 4% glycerol, room temperature, 30 min; GST-TFs on glutathione beads, 16-mer random dsDNA library, 0.1% formaldehyde crosslink after washing; high values mean tight binding
For test [1], the target named is T1, FEV (Homo sapiens, UniProt Q99581 1-238).
T1 sequence: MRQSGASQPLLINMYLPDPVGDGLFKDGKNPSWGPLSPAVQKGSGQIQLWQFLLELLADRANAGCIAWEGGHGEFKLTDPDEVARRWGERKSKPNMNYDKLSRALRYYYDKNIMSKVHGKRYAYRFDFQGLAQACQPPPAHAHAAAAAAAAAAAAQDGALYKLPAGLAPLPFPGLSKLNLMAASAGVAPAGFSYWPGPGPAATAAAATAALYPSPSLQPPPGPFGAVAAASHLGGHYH
The settings on record: protein: recombinant; tags: N-terminal GST; dsDNA, one strand shown. In outline:
(§1)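 Human transcription factors fused to GST were expressed in yeast, captured on glutathione beads, given DNA barcodes and pooled with a GST-only negative control. Pools were incubated with 200 nmole of a 16-mer random double-stranded DNA library in Tris/NaCl/DTT/glycerol buffer at room temperature for 30 min. They were then washed, crosslinked with 0.1% formaldehyde, proximity-ligated (BsaI/T4 ligase, 1 h, 37 °C), PCR-amplified and sequenced on an Illumina NextSeq500. Binding signal is each 6-mer's read frequency for a factor divided by its frequency for the GST control.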

Test [2] concerns the target ETV5 (Homo sapiens, UniProt P41161 1-510). To be noted: protein: recombinant; tags: N-terminal GST; dsDNA, one strand shown. The procedure, abridged: as §1
The target of test [3] is HSF1 (Homo sapiens, UniProt Q00613 1-529). The settings on record: protein: recombinant; tags: N-terminal GST; chain copies: 3; dsDNA, one strand shown. The procedure, abridged:
as §1

The target in test [4] is T2, SPIC (Homo sapiens, UniProt Q8N5J4 1-248).
T2 sequence: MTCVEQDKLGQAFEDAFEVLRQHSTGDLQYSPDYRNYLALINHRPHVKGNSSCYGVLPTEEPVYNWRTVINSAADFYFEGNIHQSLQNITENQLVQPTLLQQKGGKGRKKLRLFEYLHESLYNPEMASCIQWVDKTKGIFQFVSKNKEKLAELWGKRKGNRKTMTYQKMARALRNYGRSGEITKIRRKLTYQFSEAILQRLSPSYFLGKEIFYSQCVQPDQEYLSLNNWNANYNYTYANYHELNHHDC
To be noted: protein: recombinant; tags: N-terminal GST; dsDNA, one strand shown. In outline: as §1

The target in test [5] is ELF4 (Homo sapiens, UniProt Q99607 1-663). The settings on record: protein: recombinant; tags: N-terminal GST; dsDNA, one strand shown. In outline: as §1
Test [6] has as its target T3, ELK4 (Homo sapiens, UniProt P28324-2 1-405).
T3 sequence: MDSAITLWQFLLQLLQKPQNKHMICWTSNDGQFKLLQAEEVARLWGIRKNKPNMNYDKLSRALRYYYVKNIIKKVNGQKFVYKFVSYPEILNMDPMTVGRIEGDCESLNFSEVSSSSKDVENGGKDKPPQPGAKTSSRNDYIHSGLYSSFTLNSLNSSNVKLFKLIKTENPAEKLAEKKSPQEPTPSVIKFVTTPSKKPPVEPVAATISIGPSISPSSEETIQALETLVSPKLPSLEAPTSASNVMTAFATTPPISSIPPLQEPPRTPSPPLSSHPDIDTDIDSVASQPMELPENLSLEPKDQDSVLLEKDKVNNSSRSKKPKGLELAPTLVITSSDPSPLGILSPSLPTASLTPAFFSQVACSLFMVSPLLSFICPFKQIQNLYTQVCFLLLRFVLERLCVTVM
The settings on record: protein: recombinant; tags: N-terminal GST; dsDNA, one strand shown. The procedure, abridged:
as §1

In test [7] the target is T4, ETV2 (Homo sapiens, UniProt O00321 1-342).
T4 sequence: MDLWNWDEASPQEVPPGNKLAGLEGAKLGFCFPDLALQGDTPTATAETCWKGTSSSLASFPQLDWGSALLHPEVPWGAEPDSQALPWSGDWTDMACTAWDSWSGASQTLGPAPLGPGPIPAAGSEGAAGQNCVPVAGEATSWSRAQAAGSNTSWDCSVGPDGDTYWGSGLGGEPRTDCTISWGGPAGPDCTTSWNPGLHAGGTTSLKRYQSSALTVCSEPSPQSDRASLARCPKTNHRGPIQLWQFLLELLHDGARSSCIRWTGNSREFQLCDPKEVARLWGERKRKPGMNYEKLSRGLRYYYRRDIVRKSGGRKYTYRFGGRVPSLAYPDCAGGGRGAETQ
To be noted: protein: recombinant; tags: N-terminal GST; dsDNA, one strand shown. The procedure, abridged:
as §1

Test [8] has as its target T5, ELF3 (Homo sapiens, UniProt P78545 1-371).
T5 sequence: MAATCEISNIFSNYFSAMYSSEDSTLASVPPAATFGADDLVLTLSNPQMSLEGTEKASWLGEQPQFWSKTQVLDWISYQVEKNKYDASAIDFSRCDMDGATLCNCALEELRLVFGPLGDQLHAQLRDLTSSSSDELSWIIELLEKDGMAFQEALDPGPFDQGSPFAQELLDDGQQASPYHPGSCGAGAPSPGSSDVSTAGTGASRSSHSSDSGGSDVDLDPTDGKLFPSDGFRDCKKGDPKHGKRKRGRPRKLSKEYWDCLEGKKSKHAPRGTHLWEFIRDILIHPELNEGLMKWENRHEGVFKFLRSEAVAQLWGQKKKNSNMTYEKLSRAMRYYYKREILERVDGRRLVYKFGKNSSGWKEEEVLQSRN
The settings on record: protein: recombinant; tags: N-terminal GST; dsDNA, one strand shown. The procedure, abridged:
as §1

Test [9] addresses CRX (Homo sapiens, UniProt O43186 1-299). To be noted: protein: recombinant; tags: N-terminal GST; dsDNA, one strand shown. The procedure, abridged: as §1
Test [10] has as its target ETV1 (Homo sapiens, UniProt P50549 1-477). The settings on record: protein: recombinant; tags: N-terminal GST; dsDNA, one strand shown. The procedure, abridged:
as §1

CRX, sequence (O43186 whole entry): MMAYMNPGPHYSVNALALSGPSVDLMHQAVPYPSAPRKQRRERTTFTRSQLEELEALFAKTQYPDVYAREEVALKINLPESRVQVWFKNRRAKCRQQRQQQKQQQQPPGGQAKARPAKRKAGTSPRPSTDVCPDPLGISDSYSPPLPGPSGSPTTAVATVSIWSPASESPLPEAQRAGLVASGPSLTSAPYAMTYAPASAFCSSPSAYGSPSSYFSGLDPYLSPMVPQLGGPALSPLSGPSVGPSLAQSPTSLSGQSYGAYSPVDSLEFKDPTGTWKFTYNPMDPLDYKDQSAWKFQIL
ETV1, sequence (P50549 whole entry): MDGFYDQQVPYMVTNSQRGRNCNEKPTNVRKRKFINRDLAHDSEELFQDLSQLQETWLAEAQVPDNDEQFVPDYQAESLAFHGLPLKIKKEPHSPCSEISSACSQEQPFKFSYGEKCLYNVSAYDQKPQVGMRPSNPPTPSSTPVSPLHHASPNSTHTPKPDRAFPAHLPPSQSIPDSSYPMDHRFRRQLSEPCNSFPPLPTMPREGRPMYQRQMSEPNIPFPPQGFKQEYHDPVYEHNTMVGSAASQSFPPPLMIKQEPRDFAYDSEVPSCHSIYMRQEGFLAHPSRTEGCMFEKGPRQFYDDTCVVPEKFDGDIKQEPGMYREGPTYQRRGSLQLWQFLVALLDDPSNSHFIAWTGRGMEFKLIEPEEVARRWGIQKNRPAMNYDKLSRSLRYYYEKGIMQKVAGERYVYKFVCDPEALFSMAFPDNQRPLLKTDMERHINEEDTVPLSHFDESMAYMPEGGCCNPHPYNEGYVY
ETV5, sequence (P41161 whole entry): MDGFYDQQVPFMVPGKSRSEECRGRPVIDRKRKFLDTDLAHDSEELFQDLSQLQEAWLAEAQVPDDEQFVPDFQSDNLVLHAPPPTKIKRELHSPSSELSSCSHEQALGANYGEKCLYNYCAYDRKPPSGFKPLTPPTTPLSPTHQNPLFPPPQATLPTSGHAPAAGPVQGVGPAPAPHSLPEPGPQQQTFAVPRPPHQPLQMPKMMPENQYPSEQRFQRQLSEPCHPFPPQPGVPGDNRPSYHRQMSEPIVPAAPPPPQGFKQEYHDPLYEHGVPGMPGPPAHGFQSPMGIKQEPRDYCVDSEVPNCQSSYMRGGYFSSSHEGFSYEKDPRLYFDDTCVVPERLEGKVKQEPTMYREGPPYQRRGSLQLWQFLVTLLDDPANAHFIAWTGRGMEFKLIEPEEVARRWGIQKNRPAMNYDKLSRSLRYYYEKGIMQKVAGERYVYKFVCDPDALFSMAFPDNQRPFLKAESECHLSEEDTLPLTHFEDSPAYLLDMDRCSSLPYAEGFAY
HSF1, sequence (Q00613 whole entry): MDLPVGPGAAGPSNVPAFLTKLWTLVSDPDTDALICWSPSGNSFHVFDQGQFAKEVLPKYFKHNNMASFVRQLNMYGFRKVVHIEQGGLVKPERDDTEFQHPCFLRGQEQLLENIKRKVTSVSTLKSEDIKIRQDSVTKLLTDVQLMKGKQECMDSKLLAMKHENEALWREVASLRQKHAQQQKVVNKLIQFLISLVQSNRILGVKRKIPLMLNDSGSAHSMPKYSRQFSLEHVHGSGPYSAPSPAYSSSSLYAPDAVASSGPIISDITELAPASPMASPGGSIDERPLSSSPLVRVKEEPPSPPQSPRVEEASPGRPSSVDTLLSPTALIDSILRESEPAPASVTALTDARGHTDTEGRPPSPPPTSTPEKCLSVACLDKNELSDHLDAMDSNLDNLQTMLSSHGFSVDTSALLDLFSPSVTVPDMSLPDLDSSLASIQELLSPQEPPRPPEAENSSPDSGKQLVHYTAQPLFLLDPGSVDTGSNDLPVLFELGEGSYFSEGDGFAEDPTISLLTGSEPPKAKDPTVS
ELF4, sequence (Q99607 whole entry): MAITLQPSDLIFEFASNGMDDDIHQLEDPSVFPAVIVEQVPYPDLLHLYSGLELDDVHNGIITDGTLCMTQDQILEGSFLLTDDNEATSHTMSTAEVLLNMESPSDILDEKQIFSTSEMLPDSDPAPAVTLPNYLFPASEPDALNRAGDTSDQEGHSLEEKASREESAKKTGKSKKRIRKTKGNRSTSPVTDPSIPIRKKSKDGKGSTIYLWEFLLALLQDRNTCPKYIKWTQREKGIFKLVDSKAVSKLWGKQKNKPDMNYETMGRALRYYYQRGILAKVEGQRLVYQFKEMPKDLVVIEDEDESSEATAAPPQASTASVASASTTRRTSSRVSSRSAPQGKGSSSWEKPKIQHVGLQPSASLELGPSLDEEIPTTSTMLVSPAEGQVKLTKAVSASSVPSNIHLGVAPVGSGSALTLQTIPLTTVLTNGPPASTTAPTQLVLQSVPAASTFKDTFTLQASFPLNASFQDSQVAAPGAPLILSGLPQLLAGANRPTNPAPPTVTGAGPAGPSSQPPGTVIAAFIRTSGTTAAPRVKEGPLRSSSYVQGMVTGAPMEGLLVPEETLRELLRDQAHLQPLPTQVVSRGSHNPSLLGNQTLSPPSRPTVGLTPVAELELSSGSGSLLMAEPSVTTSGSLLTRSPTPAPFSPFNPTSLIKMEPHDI

As to AAGCTT, the binding signal in test [1] was 1.16 fold enrichment (6-mer frequency, TF over GST control); in [2], 1.25 fold enrichment (6-mer frequency, TF over GST control); in [3] it was 1.84 fold enrichment (6-mer frequency, TF over GST control); in test [4], 1.24 fold enrichment (6-mer frequency, TF over GST control); in test [5], 1.25 fold enrichment (6-mer frequency, TF over GST control); in [6], 1.39 fold enrichment (6-mer frequency, TF over GST control). Moreover, the binding signal was 1.31 fold enrichment (6-mer frequency, TF over GST control) in test [7]; 1.29 fold enrichment (6-mer frequency, TF over GST control) in test [8]; 2.33 fold enrichment (6-mer frequency, TF over GST control) in test [9]; 1.31 fold enrichment (6-mer frequency, TF over GST control) in test [10].
For TCCACG, the binding signal in [2] was 1.04 fold enrichment (6-mer frequency, TF over GST control); in [3] it was 1.15 fold enrichment (6-mer frequency, TF over GST control); in [4], 1.15 fold enrichment (6-mer frequency, TF over GST control); in [5], 1.13 fold enrichment (6-mer frequency, TF over GST control); in test [6], 1.13 fold enrichment (6-mer frequency, TF over GST control); in test [7], 1.3 fold enrichment (6-mer frequency, TF over GST control). For the same sequence, the binding signal in test [8] was 1.02 fold enrichment (6-mer frequency, TF over GST control); in test [10], 1.08 fold enrichment (6-mer frequency, TF over GST control).
Take CGATAT: the binding signal is 1.07 fold enrichment (6-mer frequency, TF over GST control) in test [1]; 1.05 fold enrichment (6-mer frequency, TF over GST control) in test [2]; 1.06 fold enrichment (6-mer frequency, TF over GST control) in test [3]; 1.11 fold enrichment (6-mer frequency, TF over GST control) in test [4]; 1.11 fold enrichment (6-mer frequency, TF over GST control) in [5]; 1.19 fold enrichment (6-mer frequency, TF over GST control) in [6]. Moreover, the binding signal in test [7] was 1.19 fold enrichment (6-mer frequency, TF over GST control); in test [8], 1.14 fold enrichment (6-mer frequency, TF over GST control); in [9] it was 1.03 fold enrichment (6-mer frequency, TF over GST control).
In the case of CCGACT, the binding signal was 1.52 fold enrichment (6-mer frequency, TF over GST control) in [1]; 1.44 fold enrichment (6-mer frequency, TF over GST control) in test [2]; 1.29 fold enrichment (6-mer frequency, TF over GST control) in [3]; 1.53 fold enrichment (6-mer frequency, TF over GST control) in test [4]; 1.52 fold enrichment (6-mer frequency, TF over GST control) in [5]; 1.56 fold enrichment (6-mer frequency, TF over GST control) in [6]. Moreover, the binding signal in test [7] was 1.46 fold enrichment (6-mer frequency, TF over GST control); in [8] it was 1.55 fold enrichment (6-mer frequency, TF over GST control); in test [9], 1.45 fold enrichment (6-mer frequency, TF over GST control); in test [10], 1.6 fold enrichment (6-mer frequency, TF over GST control).
In the case of CTATCC, the binding signal is 1.39 fold enrichment (6-mer frequency, TF over GST control) in [1]; 1.49 fold enrichment (6-mer frequency, TF over GST control) in test [2]; 1.25 fold enrichment (6-mer frequency, TF over GST control) in test [3]; 1.36 fold enrichment (6-mer frequency, TF over GST control) in [4]; 1.34 fold enrichment (6-mer frequency, TF over GST control) in test [5]; 1.56 fold enrichment (6-mer frequency, TF over GST control) in test [6]. The binding signal in test [7] is 1.49 fold enrichment (6-mer frequency, TF over GST control); in test [8], 1.31 fold enrichment (6-mer frequency, TF over GST control); in test [9], 1.31 fold enrichment (6-mer frequency, TF over GST control); in test [10], 1.36 fold enrichment (6-mer frequency, TF over GST control).
CCCTTT: the binding signal was 1.46 fold enrichment (6-mer frequency, TF over GST control) in test [1]; 1.45 fold enrichment (6-mer frequency, TF over GST control) in test [2]; 1.25 fold enrichment (6-mer frequency, TF over GST control) in test [3]; 1.34 fold enrichment (6-mer frequency, TF over GST control) in test [4]; 1.49 fold enrichment (6-mer frequency, TF over GST control) in test [5]; 1.34 fold enrichment (6-mer frequency, TF over GST control) in test [6]. In addition, the binding signal is 1.33 fold enrichment (6-mer frequency, TF over GST control) in [7]; 1.68 fold enrichment (6-mer frequency, TF over GST control) in test [8]; 1.35 fold enrichment (6-mer frequency, TF over GST control) in [9]; 1.4 fold enrichment (6-mer frequency, TF over GST control) in test [10].
With GAACAC, the binding signal in test [1] is 1.08 fold enrichment (6-mer frequency, TF over GST control); in test [2], 1.08 fold enrichment (6-mer frequency, TF over GST control); in test [3] it was 1.21 fold enrichment (6-mer frequency, TF over GST control); in [4] it was 1.18 fold enrichment (6-mer frequency, TF over GST control); in [5], 1.13 fold enrichment (6-mer frequency, TF over GST control); in [6], 1.17 fold enrichment (6-mer frequency, TF over GST control). Also, the binding signal in [7] is 1.33 fold enrichment (6-mer frequency, TF over GST control); in test [8] it was 1.13 fold enrichment (6-mer frequency, TF over GST control); in test [10] it was 1.18 fold enrichment (6-mer frequency, TF over GST control).
For ATCATG, the binding signal in test [1] is 1.13 fold enrichment (6-mer frequency, TF over GST control); in test [2], 1.09 fold enrichment (6-mer frequency, TF over GST control); in test [3], 1.09 fold enrichment (6-mer frequency, TF over GST control); in test [4], 1.09 fold enrichment (6-mer frequency, TF over GST control); in [5], 1.09 fold enrichment (6-mer frequency, TF over GST control); in test [6], 1.14 fold enrichment (6-mer frequency, TF over GST control). The binding signal in test [7] was 1.18 fold enrichment (6-mer frequency, TF over GST control); in [8], 1.25 fold enrichment (6-mer frequency, TF over GST control); in test [9], 1.21 fold enrichment (6-mer frequency, TF over GST control); in test [10], 1.19 fold enrichment (6-mer frequency, TF over GST control).
